In PubChem BioAssay AID1211 (NMMLSC, 2008):
Activity calls are given as the source filed them. How the calls were made is not given here.

Target: Estrogen receptor (Homo sapiens) (UniProt P03372)
Assay: ERalpha ligand binders by competition, primary screen, cell-based, Cos7 ERalpha-GFP, flow cytometry (AID 1211);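 further: 0% = DMSO vehicle wells and 100% = no E2-Alexa633 signal left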
Settings: fluorescent ligand competition, at 10 µM, stronger effect = higher value

Sequence of Estrogen receptor (Homo sapiens) (P03372 whole entry, looked up): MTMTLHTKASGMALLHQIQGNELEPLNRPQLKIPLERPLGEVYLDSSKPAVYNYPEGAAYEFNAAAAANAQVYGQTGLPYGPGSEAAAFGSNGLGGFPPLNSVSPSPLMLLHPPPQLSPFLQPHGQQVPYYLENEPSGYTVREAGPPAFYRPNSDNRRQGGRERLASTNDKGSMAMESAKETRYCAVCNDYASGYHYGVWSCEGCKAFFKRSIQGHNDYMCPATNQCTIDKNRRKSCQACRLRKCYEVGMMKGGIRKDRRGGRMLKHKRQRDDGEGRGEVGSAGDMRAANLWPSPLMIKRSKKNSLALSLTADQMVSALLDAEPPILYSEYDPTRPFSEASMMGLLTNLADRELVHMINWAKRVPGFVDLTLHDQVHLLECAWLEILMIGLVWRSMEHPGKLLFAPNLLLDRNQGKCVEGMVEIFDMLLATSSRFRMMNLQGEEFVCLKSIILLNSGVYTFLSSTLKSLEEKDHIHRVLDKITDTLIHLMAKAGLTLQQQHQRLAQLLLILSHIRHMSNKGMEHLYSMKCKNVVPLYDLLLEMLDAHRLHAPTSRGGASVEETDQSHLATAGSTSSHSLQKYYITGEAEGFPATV

For `Cc1ccc2[nH]c(=O)c(C3C(C#N)=C(N)Oc4c3ccc3cccnc43)cc2c1` (stereo not drawn), which inhibition of ligand binding is on record?
The inhibition of ligand binding was 27% (inactive).

How did the inhibition of ligand binding turn out when `Oc1ccc(-c2nccc(-c3cccs3)n2)cc1` was run?
Its inhibition of ligand binding is 40% (inactive).

How did the inhibition of ligand binding turn out when `COc1ccc(-c2nnc(-c3cc4c(ccc5ccccc54)oc3=O)o2)cc1` was run?
The inhibition of ligand binding was 58% (inactive).

How did the inhibition of ligand binding turn out when `COc1cc(NC(=O)c2cccs2)c(C(=O)OCC(=O)NCc2ccco2)cc1OC` was run?
The inhibition of ligand binding was 22% (inactive).

With `O=c1oc2ccccc2cc1-c1ccc(O)cc1O` as the compound, how does the inhibition of ligand binding read?
Its inhibition of ligand binding is 33% (inactive).

How did the inhibition of ligand binding turn out when `O=C(Nc1cccc(-c2cnc3ccccc3n2)c1)c1cccc(NC(=O)c2ccco2)c1` was run?
The inhibition of ligand binding was 68% (active).

`O=C(Cc1cccs1)Nc1ccc(S(=O)(=O)N2CCCCC2)cc1` was tested. Which inhibition of ligand binding did it give?
The inhibition of ligand binding was 32% (inactive).

Which inhibition of ligand binding does the source give for `CCc1cccc2c(C(=O)Cn3nnc(-c4ccc(OC)c(OC)c4)n3)c[nH]c12` here?
The inhibition of ligand binding was 10% (inactive).

With `COc1ccc(OC)c(C(=O)CSc2nnc(-c3ccc(OC)c(OC)c3)o2)c1` as the compound, how does the inhibition of ligand binding read?
The inhibition of ligand binding was 23% (inactive).

For `CC(=O)N1c2ccc(Cl)cc2C2C=CCC2C1c1cccc2ccccc12` (stereo not drawn), which inhibition of ligand binding is on record?
The inhibition of ligand binding was 0% (inactive).

With `CCOC(=O)CSc1nn(C)c(=S)s1` as the compound, how does the inhibition of ligand binding read?
Its inhibition of ligand binding is 52% (inactive).

`COc1ccc(Cc2nnc(NC(=O)Cc3cccs3)s2)cc1` was tested. Which inhibition of ligand binding did it give?
Its inhibition of ligand binding is 47% (inactive).

For `O=S(=O)(/N=C(/Sc1ccccc1)c1ccccc1)c1ccccc1`, which inhibition of ligand binding is on record?
The inhibition of ligand binding was 0% (inactive).

For `COc1ccc(C2Nc3ccccc3C(=O)N2c2ccccc2)cc1Cn1cc([N+](=O)[O-])cn1` (stereo not drawn), which inhibition of ligand binding is on record?
Its inhibition of ligand binding is 29% (inactive).

With `O=C(NCCN1CCOCC1)c1cnn2c(-c3ccccc3)cc(-c3ccccc3)nc12` as the compound, how does the inhibition of ligand binding read?
Its inhibition of ligand binding is 0% (inactive).

`Cc1ccc(-n2c(SCC(=O)NNC(=S)Nc3ccccc3)nc3ccccc3c2=O)cc1` was tested. Which inhibition of ligand binding did it give?
Its inhibition of ligand binding is 37% (inactive).

With `CCCSc1nc(C)c(-c2csc(C(C#N)=C3CCCC3)n2)cc1C#N` as the compound, how does the inhibition of ligand binding read?
Its inhibition of ligand binding is 37% (inactive).

Which inhibition of ligand binding does the source give for `O=S(=O)(NCC(O)COCc1ccco1)c1cccs1` (stereo not drawn) here?
Its inhibition of ligand binding is 7% (inactive).

How did the inhibition of ligand binding turn out when `COc1ccc(N=C2NC(=O)S/C2=C\c2ccc(N(C)C)cc2)cc1` was run?
The inhibition of ligand binding was 39% (inactive).

`Cc1ccccc1Nc1nnc(SCC(=O)NC(=O)NCc2ccco2)s1` was tested. Which inhibition of ligand binding did it give?
The inhibition of ligand binding was 63% (inactive).

Which inhibition of ligand binding does the source give for `Cc1ccc(S(=O)(=O)NCCn2c(C)cc3ccccc32)cc1` here?
The inhibition of ligand binding was 49% (inactive).

Which inhibition of ligand binding does the source give for `C1=C(N2CCOCC2)/C(=C/c2nc3ccccc3[nH]2)CC1` here?
Its inhibition of ligand binding is 50% (inactive).

For `Cc1noc(C)c1COC(=O)c1cc2c3ccccc3n(C)c2s1`, which inhibition of ligand binding is on record?
Its inhibition of ligand binding is 41% (inactive).

For `O=C(Nc1ccc2oc(-c3ccc4ccccc4c3)nc2c1)c1cccs1`, which inhibition of ligand binding is on record?
The inhibition of ligand binding was 32% (inactive).

For `COc1ccccc1N1CCN(C(=O)c2ccc3nc(-c4ccco4)c(-c4ccco4)nc3c2)CC1`, which inhibition of ligand binding is on record?
Its inhibition of ligand binding is 36% (active).

`CCOc1cc(C2CC(=O)c3c(ccc4ccccc34)N2)ccc1O` (stereo not drawn) was tested. Which inhibition of ligand binding did it give?
Its inhibition of ligand binding is 32% (inactive).

How did the inhibition of ligand binding turn out when `COc1cc(-c2nc3ccccn3c2/N=C/c2ccccc2)ccc1O` was run?
The inhibition of ligand binding was 53% (inactive).

`Cc1ccnc(NS(=O)(=O)c2ccc(NC(=O)c3cc(-c4ccc(Br)cc4)nc4ccccc34)cc2)n1` was tested. Which inhibition of ligand binding did it give?
Its inhibition of ligand binding is 49% (inactive).

With `O=C1C2CC=C(Cl)CC2C(=O)N1CCCCCCN1C(=O)C2CC=C(Cl)CC2C1=O` (stereo not drawn) as the compound, how does the inhibition of ligand binding read?
The inhibition of ligand binding was 36% (inactive).

Which inhibition of ligand binding does the source give for `O=C(Nc1cnn(C23CC4CC(CC(C4)C2)C3)c1)c1cnn2c(C(F)(F)F)cc(-c3ccco3)nc12` here?
Its inhibition of ligand binding is 48% (inactive).

For `COc1ccc(N=Cc2sc(O)c3ccccc23)cc1`, which inhibition of ligand binding is on record?
Its inhibition of ligand binding is 37% (inactive).

`O=C(Nc1nccs1)c1nc(-c2ccccc2)n(-c2ccccc2)n1` was tested. Which inhibition of ligand binding did it give?
Its inhibition of ligand binding is 27% (inactive).

With `CCCc1nnc2n1N=C(c1ccc(-c3cc(Cl)ccc3Cl)o1)CS2` as the compound, how does the inhibition of ligand binding read?
The inhibition of ligand binding was 47% (inactive).

`Cc1[nH]c2ccc(-c3nnc(SCC(=O)c4ccccc4F)o3)cc2c1C` was tested. Which inhibition of ligand binding did it give?
The inhibition of ligand binding was 43% (inactive).

With `CC(C)CC(=O)Nc1ccc(C(=O)COc2ccc(-c3nnco3)cc2)cc1` as the compound, how does the inhibition of ligand binding read?
The inhibition of ligand binding was 28% (inactive).

With `CCOc1ccc(Nc2oc(-c3ccccc3Cl)nc2C#N)cc1` as the compound, how does the inhibition of ligand binding read?
Its inhibition of ligand binding is 29% (inactive).

Which inhibition of ligand binding does the source give for `Cc1cc(C2(c3ccc(O)c(C)c3)OC(=O)c3ccccc32)ccc1O` here?
Its inhibition of ligand binding is 49% (inactive).

How did the inhibition of ligand binding turn out when `CCn1nnc(NC(=O)CSc2ccc(Cl)cc2)n1` was run?
The inhibition of ligand binding was 7% (inactive).

How did the inhibition of ligand binding turn out when `O=C(c1cc2ncc(Br)cn2n1)N1CCN(C(=O)c2ccco2)CC1` was run?
Its inhibition of ligand binding is 2% (inactive).

Same assay, conditions: fluorescent ligand competition, binding inhibition, at 0.1 µM, stronger effect = higher value

With `Cc1ccc2[nH]c(=O)c(C3C(C#N)=C(N)Oc4c3ccc3cccnc43)cc2c1` (stereo not drawn) as the compound, how does the inhibition of ligand binding read?
Its inhibition of ligand binding is 26%.

`Oc1ccc(-c2nccc(-c3cccs3)n2)cc1` was tested. Which inhibition of ligand binding did it give?
The inhibition of ligand binding was 28%.

`COc1ccc(-c2nnc(-c3cc4c(ccc5ccccc54)oc3=O)o2)cc1` was tested. Which inhibition of ligand binding did it give?
Its inhibition of ligand binding is 35%.

Which inhibition of ligand binding does the source give for `COc1cc(NC(=O)c2cccs2)c(C(=O)OCC(=O)NCc2ccco2)cc1OC` here?
Its inhibition of ligand binding is 20%.

How did the inhibition of ligand binding turn out when `O=c1oc2ccccc2cc1-c1ccc(O)cc1O` was run?
The inhibition of ligand binding was 18%.

`O=C(Nc1cccc(-c2cnc3ccccc3n2)c1)c1cccc(NC(=O)c2ccco2)c1` was tested. Which inhibition of ligand binding did it give?
Its inhibition of ligand binding is 23%.

For `O=C(Cc1cccs1)Nc1ccc(S(=O)(=O)N2CCCCC2)cc1`, which inhibition of ligand binding is on record?
Its inhibition of ligand binding is 22%.

How did the inhibition of ligand binding turn out when `CCc1cccc2c(C(=O)Cn3nnc(-c4ccc(OC)c(OC)c4)n3)c[nH]c12` was run?
The inhibition of ligand binding was 24%.

Which inhibition of ligand binding does the source give for `COc1ccc(OC)c(C(=O)CSc2nnc(-c3ccc(OC)c(OC)c3)o2)c1` here?
The inhibition of ligand binding was 58%.

Which inhibition of ligand binding does the source give for `CC(=O)N1c2ccc(Cl)cc2C2C=CCC2C1c1cccc2ccccc12` (stereo not drawn) here?
Its inhibition of ligand binding is 13%.

For `CCOC(=O)CSc1nn(C)c(=S)s1`, which inhibition of ligand binding is on record?
The inhibition of ligand binding was 38%.

Which inhibition of ligand binding does the source give for `COc1ccc(Cc2nnc(NC(=O)Cc3cccs3)s2)cc1` here?
The inhibition of ligand binding was 47%.

With `O=S(=O)(/N=C(/Sc1ccccc1)c1ccccc1)c1ccccc1` as the compound, how does the inhibition of ligand binding read?
Its inhibition of ligand binding is 24%.

`COc1ccc(C2Nc3ccccc3C(=O)N2c2ccccc2)cc1Cn1cc([N+](=O)[O-])cn1` (stereo not drawn) was tested. Which inhibition of ligand binding did it give?
The inhibition of ligand binding was 12%.

Which inhibition of ligand binding does the source give for `O=C(NCCN1CCOCC1)c1cnn2c(-c3ccccc3)cc(-c3ccccc3)nc12` here?
Its inhibition of ligand binding is 8%.

`Cc1ccc(-n2c(SCC(=O)NNC(=S)Nc3ccccc3)nc3ccccc3c2=O)cc1` was tested. Which inhibition of ligand binding did it give?
Its inhibition of ligand binding is 44%.

For `CCCSc1nc(C)c(-c2csc(C(C#N)=C3CCCC3)n2)cc1C#N`, which inhibition of ligand binding is on record?
Its inhibition of ligand binding is 44%.

`O=S(=O)(NCC(O)COCc1ccco1)c1cccs1` (stereo not drawn) was tested. Which inhibition of ligand binding did it give?
The inhibition of ligand binding was 4%.

`COc1ccc(N=C2NC(=O)S/C2=C\c2ccc(N(C)C)cc2)cc1` was tested. Which inhibition of ligand binding did it give?
Its inhibition of ligand binding is 8%.

`Cc1ccccc1Nc1nnc(SCC(=O)NC(=O)NCc2ccco2)s1` was tested. Which inhibition of ligand binding did it give?
The inhibition of ligand binding was 50%.

`Cc1ccc(S(=O)(=O)NCCn2c(C)cc3ccccc32)cc1` was tested. Which inhibition of ligand binding did it give?
The inhibition of ligand binding was 17%.

For `C1=C(N2CCOCC2)/C(=C/c2nc3ccccc3[nH]2)CC1`, which inhibition of ligand binding is on record?
The inhibition of ligand binding was 41%.

For `Cc1noc(C)c1COC(=O)c1cc2c3ccccc3n(C)c2s1`, which inhibition of ligand binding is on record?
Its inhibition of ligand binding is 33%.

With `O=C(Nc1ccc2oc(-c3ccc4ccccc4c3)nc2c1)c1cccs1` as the compound, how does the inhibition of ligand binding read?
The inhibition of ligand binding was 51%.

With `COc1ccccc1N1CCN(C(=O)c2ccc3nc(-c4ccco4)c(-c4ccco4)nc3c2)CC1` as the compound, how does the inhibition of ligand binding read?
Its inhibition of ligand binding is 82%.

With `CCOc1cc(C2CC(=O)c3c(ccc4ccccc34)N2)ccc1O` (stereo not drawn) as the compound, how does the inhibition of ligand binding read?
The inhibition of ligand binding was 23%.

`COc1cc(-c2nc3ccccn3c2/N=C/c2ccccc2)ccc1O` was tested. Which inhibition of ligand binding did it give?
Its inhibition of ligand binding is 11%.

How did the inhibition of ligand binding turn out when `Cc1ccnc(NS(=O)(=O)c2ccc(NC(=O)c3cc(-c4ccc(Br)cc4)nc4ccccc34)cc2)n1` was run?
Its inhibition of ligand binding is 47%.

`O=C1C2CC=C(Cl)CC2C(=O)N1CCCCCCN1C(=O)C2CC=C(Cl)CC2C1=O` (stereo not drawn) was tested. Which inhibition of ligand binding did it give?
The inhibition of ligand binding was 34%.

For `O=C(Nc1cnn(C23CC4CC(CC(C4)C2)C3)c1)c1cnn2c(C(F)(F)F)cc(-c3ccco3)nc12`, which inhibition of ligand binding is on record?
Its inhibition of ligand binding is 25%.

`COc1ccc(N=Cc2sc(O)c3ccccc23)cc1` was tested. Which inhibition of ligand binding did it give?
The inhibition of ligand binding was 36%.

`O=C(Nc1nccs1)c1nc(-c2ccccc2)n(-c2ccccc2)n1` was tested. Which inhibition of ligand binding did it give?
Its inhibition of ligand binding is 36%.

`CCCc1nnc2n1N=C(c1ccc(-c3cc(Cl)ccc3Cl)o1)CS2` was tested. Which inhibition of ligand binding did it give?
The inhibition of ligand binding was 27%.

How did the inhibition of ligand binding turn out when `Cc1[nH]c2ccc(-c3nnc(SCC(=O)c4ccccc4F)o3)cc2c1C` was run?
The inhibition of ligand binding was 4%.

With `CC(C)CC(=O)Nc1ccc(C(=O)COc2ccc(-c3nnco3)cc2)cc1` as the compound, how does the inhibition of ligand binding read?
The inhibition of ligand binding was 23%.

With `CCOc1ccc(Nc2oc(-c3ccccc3Cl)nc2C#N)cc1` as the compound, how does the inhibition of ligand binding read?
The inhibition of ligand binding was 35%.

Which inhibition of ligand binding does the source give for `Cc1cc(C2(c3ccc(O)c(C)c3)OC(=O)c3ccccc32)ccc1O` here?
Its inhibition of ligand binding is 11%.

How did the inhibition of ligand binding turn out when `CCn1nnc(NC(=O)CSc2ccc(Cl)cc2)n1` was run?
The inhibition of ligand binding was 10%.

Which inhibition of ligand binding does the source give for `O=C(c1cc2ncc(Br)cn2n1)N1CCN(C(=O)c2ccco2)CC1` here?
Its inhibition of ligand binding is 15%.
